SIRT5 inh: inhibitors of human sirtuin-5 desuccinylase; Q9NXA8; Purified SirT5, succinyl-peptide AMC, trypsin-coupled fluorescence; inhibition, % at 15 µM; 330,000 compounds, 1.1% hits; in the data active means inhibition above about 15%
Target sequence (Q9NXA8 whole entry, looked up): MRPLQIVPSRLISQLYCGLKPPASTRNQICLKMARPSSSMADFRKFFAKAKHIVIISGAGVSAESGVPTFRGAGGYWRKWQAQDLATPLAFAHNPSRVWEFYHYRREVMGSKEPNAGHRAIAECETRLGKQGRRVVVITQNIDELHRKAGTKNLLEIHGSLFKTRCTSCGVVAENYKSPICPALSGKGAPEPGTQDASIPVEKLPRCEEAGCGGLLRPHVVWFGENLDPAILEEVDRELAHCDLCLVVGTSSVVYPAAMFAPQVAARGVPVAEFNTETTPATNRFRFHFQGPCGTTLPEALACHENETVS
FGF22 binding: FGF22 (human) thermal shift binding. 340,000 compounds, 1.5% hits. recombinant FGF22 thermal shift, SYPRO orange fluorescence; percent of sucrose octasulfate shift, DMSO zero. Q9HCT0. activity (Tm shift, normalised), % at 9.99 µM;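 active means mean Tm shift, scaled 0 neutral to 100 positive control, at about 1.3% or above, every replicate too, limit read from the data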
ERAP1 inh: inhibitors of human ERAP1 aminopeptidase; inhibition, % at 10.7 µM; recombinant ERAP1, Leu-AMC fluorescence, 60 min; Q9NZ08; 340,000 compounds, 0.15% hits; AID 652197;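 active means mean replicate inhibition of at least 30%, or all replicates individually reaching that 30% level; inactive means mean below 30% and not every replicate reaching it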;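 further: 0% = neutral control wells and 100% = L-leucinethiol positive control wells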
Casp6 inh: inhibitors of human caspase-6 | purified caspase-6, Z-VEID-R110 cleavage fluorescence | AID 686996 | inhibition, % at 12.5 µM | 350,000 compounds, 0.53% hits;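 active means mean inhibition across replicates at least about 35%, with every replicate also reaching that limit, limit read from the data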;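 further: 0% = median of neutral control wells and 100% = no fluorescence left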
Target sequence (P55212 24-179 limits assumed): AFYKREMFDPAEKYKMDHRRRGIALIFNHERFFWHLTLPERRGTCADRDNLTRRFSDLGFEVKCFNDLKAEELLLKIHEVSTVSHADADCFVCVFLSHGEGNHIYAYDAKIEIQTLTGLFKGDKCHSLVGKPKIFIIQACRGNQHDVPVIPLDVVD
Target sequence (P55212 194-293 limits assumed): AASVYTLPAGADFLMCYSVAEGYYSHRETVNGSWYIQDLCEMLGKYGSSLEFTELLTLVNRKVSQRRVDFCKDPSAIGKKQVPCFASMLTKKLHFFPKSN
The depositor's hits bear a star; / = no result given; ! = not confirmed by another sample. Only some compounds are listed: those with a hit (about 3.1% of all), similar ones and a draw of the others.

SMILES	SIRT5 inh	FGF22 binding	ERAP1 inh	Casp6 inh
C[C@@H]1CN([C@H](C)CO)C(=O)c2cc(C#C[C@@H](C)O)cnc2O[C@H]1CN(C)C(=O)c1ccccc1F	-1.6	-0.1	-0.7	-1.3
COc1cccc(NC(=O)N2CC(=O)N3[C@H](CO)[C@@H](c4ccc(C#CCC5CCCC5)cc4)[C@@H]3C2)c1	23.6*	-0.1	-0.7	-0.2
O=C(COC(=O)Cn1nc(-c2ccccc2)oc1=O)Nc1ccc(F)cc1	-5.2	0.2	1.1	0.1
COc1ccc(NC(=O)Nc2cccc3c2O[C@@H](CN(C)Cc2ccc(C(F)(F)F)cc2)[C@@H](C)CN([C@H](C)CO)C3=O)cc1	21.4*	-0.3	-0.7	-0.1
C[C@H]1CN([C@@H](C)CO)C(=O)c2cc(-c3ccc(C#N)cc3)cnc2O[C@@H]1CN(C)C(=O)CN(C)C	-6.4	0.0	-0.5	-13.8
COc1cc(N)c(Cl)cc1C(=O)NC1CCN(Cc2ccccc2)CC1	-1.1	-0.3	-2.3	48.6*
Cc1cccc(S(=O)(=O)N(C)C[C@H]2OCc3cnnn3CCCC(=O)N([C@@H](C)CO)C[C@@H]2C)c1	-1.6	0.1	-0.9	0.4
CCCNC(=O)N1C[C@@H](C)[C@H](OC)CN(C)C(=O)c2cc(NC(=O)CCC)ccc2OC[C@H]1C	0.0	0.1	0.6	-0.3
Cc1ccc(CN2CCN(Cc3cn(C(C)C)c4ccccc34)CC2CCO)o1 (stereo not given)	-0.8	-0.3	-4.3	-0.4
O=C(Nc1cccc(S(=O)(=O)NC2=NCCC2)c1)c1ccccc1F	-2.3	0.2	0.8	-5.2
CCCCCn1nnnc1-c1nc2cc(C)c(C)cc2[nH]c1=O	-3.3	0.3	/	42.2*
COc1ccc(NC(=O)Nc2ccc3c(c2)C(=O)N([C@H](C)CO)C[C@@H](C)[C@@H](CN(C)C(=O)C2CCCCC2)OCCCC[C@H](C)O3)cc1	16.8*!	-0.4	-0.1	-2.3
Cc1ccc(S(=O)(=O)N2CCC(C(=O)OCC(=O)N(C)Cc3ccccc3)CC2)cc1C	20.4*	0.3	-1.5	1.6
CN1CCn2cnc(C(=O)NCc3ccccc3)c2C1=O	-1.7	0.2	4.5	3.6
C=CC(=O)N1C/C(=C/c2ccc(F)cc2)C(=O)/C(=C\c2ccc(F)cc2)C1	1.6	0.2	-0.5	77.7*
O=C(CN1CCOCC1)NCC[C@H]1CC[C@H](NC(=O)Nc2ccc(F)cc2)[C@H](CO)O1	3.7	0.2	-1.6	-5.0
COCCCNC(=O)C1CCN(S(=O)(=O)c2ccc3nc4c(c(C(=O)O)c3c2)CCCCC4)CC1	-0.9	0.0	-5.3	-0.5
CCOC(=O)C(=O)Cc1cccnn1	/	42.9*	2.3	43.8*
CCOC(=O)c1sc2nc(OCc3cccnc3)cc(C)c2c1N	24.8*	0.3	0.5	30.3
Cc1noc(C)c1NC(=O)N(C)C[C@@H]1Oc2ccc(NC(=O)Nc3ccc4c(c3)OCO4)cc2C(=O)N([C@@H](C)CO)C[C@H]1C	2.1	0.0	-1.1	3.0
O=C1CSC(c2ccccc2)N1Nc1nc(N2CCOCC2)nc(N2CCOCC2)n1 (stereo not given)	-1.5	43.4*	-8.5	-0.5
Cc1cc(C)c(C(=O)N2CCCC(Nc3ccc(F)cc3)C2)o1 (stereo not given)	3.6	-0.1	0.4	1.6
O=C(C[C@@H]1CC[C@@H]2[C@H](COC[C@@H](O)CN2C(=O)Cc2ccccc2)O1)NC1CCC1	3.5	-0.2	-40.7	1.4
COc1ccc(S(=O)(=O)NC[C@@H]2CC[C@H]3[C@H](CN3Cc3cc(F)ccc3F)O2)cc1	-8.7	/	-36.8	-1.3
CCCCCCSc1cc(-c2nc3cc(C)ccn3c2NCCCC)ccc1OC	/	0.1	4.6	2.4
SMILES	SIRT5 inh	FGF22 binding	ERAP1 inh	Casp6 inh
C[C@@H]1CCCCO[C@@H](CN(C)C(=O)Nc2ccccc2)[C@H](C)CN([C@H](C)CO)C(=O)c2cc(NS(=O)(=O)c3ccc(Cl)cc3)ccc2O1	12.2	3.6*	1.3	4.3
CC1(C)CC(=O)c2cc(C(=O)NNc3ccccc3)c(=O)n(-c3ccccc3)c2C1	21.5*	-0.4	-6.9	-7.5
NC(=O)/C(=C/c1ccco1)C(N)=S	17.4*	0.1	1.8	35.2*
CCCCn1c(NC(=O)c2ccco2)c(S(=O)(=O)c2ccc(C)cc2)c2nc3ccccc3nc21	1.4	0.2	1.1	15.2
O=C1C=CC(=O)N1c1ccccc1N1C(=O)C=CC1=O	-1.1	-0.1	58.1*	-1.7
Cc1ccc(N2CC(c3nc4ccccc4n3C)CC2=O)cc1C (stereo not given)	-0.8	-0.1	0.8	0.5
C[C@H](CO)N1C[C@H](C)[C@H](CN(C)C(=O)[C@H](C)c2ccccc2)OCc2ccccc2-c2c(n(C)c3ccccc23)C1=O	-3.4	-0.7	3.3	2.4
C[C@H]1CN([C@@H](C)CO)C(=O)c2cccc(NS(=O)(=O)c3cn(C)cn3)c2O[C@H]1CN(C)S(=O)(=O)c1cccs1	0.9	0.0	0.0	-1.1
CCC(=O)N1[C@H](CO)[C@@H](c2ccc(/C=C/c3ccccc3)cc2)C12CN(S(C)(=O)=O)C2	-3.9	-0.8	5.5	1.3
COc1cc(-c2nnc3sc(-c4ccco4)nn23)cc(OC)c1OC	-4.1	/	1.5	7.3
C[C@H]1CN([C@@H](C)CO)C(=O)c2cc(NS(C)(=O)=O)ccc2O[C@@H]1CN(C)C(=O)Nc1ccc(F)cc1	-2.9	-0.1	-2.4	0.5
C[C@H](CO)N1C[C@H](C)[C@H](CN(C)S(C)(=O)=O)Oc2ccc(NC(=O)CCC(F)(F)F)cc2CC1=O	2.1	0.2	1.5	-3.4
O=C(NC1CCC1)[C@@H]1[C@@H](CO)[C@@H]2Cn3c(ccc(-c4ccc(F)cc4)c3=O)[C@H]1N2	-34.7	0.0	-1.4	-0.7
CCCCN(C)S(=O)(=O)c1ccc(C(=O)N(CCN(C)C)c2nc3ccc(C)cc3s2)cc1	6.2	44.2*	-5.2	10.1
COc1ccc(CN2C(=O)C(CC(=O)NCCc3ccccn3)CC(C(=O)N3CCOCC3)=C2C)cc1 (stereo not given)	21.1*	0.0	-1.2	3.0
O=C(COc1ccc(-n2ccnc2)cc1)Nc1cccc(Cl)c1	22.5*	-0.2	0.2	1.4
CCOC(=O)C(NC(C)=O)(Nc1ccc(S(=O)(=O)Nc2ncccn2)cc1)C(F)(F)F (stereo not given)	19.0*	0.2	1.9	-0.5
O=C(NC1CCCCC1)N[C@@H]1C=C[C@H](CC(=O)N2CCOCC2)O[C@@H]1CO	5.8	-0.2	2.0	0.5
C[C@@H]1CN([C@H](C)CO)C(=O)CCCn2nncc2CO[C@@H]1CN(C)S(=O)(=O)c1cccc(F)c1	15.1*!	0.1	4.6	-5.3
CC(=O)Nc1ccc(S(=O)(=O)NCC(=O)OCC(=O)NCc2ccc3c(c2)OCO3)cc1	/	44.3*	2.9	1.2
O=C(O)c1cccc(N2C(=O)c3cc([N+](=O)[O-])cc4cc([N+](=O)[O-])cc(c34)C2=O)c1	8.0	0.1	8.6	45.0*
COc1ccc(C(=O)Nc2cc3c(oc2=O)CCCC3=O)cc1	2.2	0.2	-9.0	44.2*
CN(C[C@H]1N[C@@H](CO)[C@@H]1c1ccc(C2=CCCC2)cc1)C(=O)c1ccccn1	-2.4	0.5	/	/
C[C@@H]1CCCCO[C@H](CN(C)C(=O)CCCN(C)C)[C@@H](C)CN([C@@H](C)CO)C(=O)c2cc(NC(=O)Nc3cccc4ccccc34)ccc2O1	17.6*	0.0	2.7	-8.0
Nc1ccc(SCc2cccnc2)cc1	-1.2	-0.5	3.3	-4.3

Screening data deposited in PubChem BioAssay by Broad Institute.
